Measured values as given in PubChem BioAssay (Tox21).
Values joined by “and” are separate entries in the source; they are usually repeats but may differ in a detail not shown here. Identical values can stand only once. A number with no mark means an inactive call. Results filed as inconclusive are left out. A call without a number means that no potency is given here. Active and inactive are the calls of the source. Unless noted, calls come from the whole dose curve; as a rule, active = well fitted curve in the direction sought with a large enough effect in the repeat runs; inconclusive = weak or mixed curves; inactive = no such curve, though single readings can be large; an effect the other way counts as inactive or inconclusive.

How the values were obtained:
[1] = qHTS assay to test for compound auto fluorescence at 460 nm (blue) in HEK293 cell free culture (AID 720681); note: potency is the fitted concentration of half-maximal effect
In short: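 Compounds were added to cell-free DMEM with 10% FBS and fluorescence read directly. The blue channel used 405 nm excitation and 460 nm emission, with triamterene as the reference fluorophore.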

[2] = qHTS assay to test for compound auto fluorescence at 535 nm (green) in HEK293 cell free culture (AID 720682)
In short: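 DMEM + 10% FBS, cell-free; cpd or DMSO pinned in; Ex485/Em535 read; output as fluorescein-equivalent signal.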

[3] = qHTS assay to test for compound auto fluorescence at 590 nm (red) in HEK293 cell free culture (AID 720683)
In short: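 Cell-free wells of DMEM with 10% FBS received compound, and intrinsic fluorescence was read at excitation/emission 540/590 nm. Values expressed as equivalence to Rose Bengal sodium.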

[4] = qHTS assay to test for compound auto fluorescence at 590 nm (red) in HepG2 cell free culture (AID 720684)
In short: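 Rose Bengal sodium served as the reference for red signal. Test compounds were dispensed into serum-containing MEM (10% FBS) without cells, and plates were read at 540/590 nm.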

[5] = qHTS assay to test for compound auto fluorescence at 460 nm (blue) in HepG2 cell free culture (AID 720685); note: potency is the fitted concentration of half-maximal effect
In short: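 Cell-free plates of MEM plus 10% FBS received 23 nL compound or DMSO vehicle; blue-channel (405/460 nm) intensity scored against triamterene as reference fluorophore.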

[6] = qHTS assay to test for compound auto fluorescence at 535 nm (green) in HepG2 cell free culture (AID 720686)
[7] = qHTS assay to test for compound auto fluorescence at 460 nm (blue) in HepG2 cells (AID 720687); note: potency is the fitted concentration of half-maximal effect
In short: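 HepG2 cells in MEM with 10% FBS, attached overnight at 37 C, were exposed to compound or DMSO for 1 hr at 37 C, 5% CO2. Blue fluorescence was read at 405/460 nm, with triamterene as reference fluorophore.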

[8] = qHTS assay for identifying genotoxic compounds that show differential cytotoxicity against isogenic chicken DT40 cell lines with known DNA damage response pathways - Rev3 mutant cell line (AID 743014); note: nearly all actives have a fitted effect of over 55% in size; note: potency is the fitted concentration of half-maximal effect
[9] = qHTS assay for identifying genotoxic compounds that show differential cytotoxicity against isogenic chicken DT40 cell lines with known DNA damage response pathways - Rad54/Ku70 mutant cell line (AID 743015); note: nearly all actives have a fitted effect of over 60% in size; note: potency is the fitted concentration of half-maximal effect
[10] = qHTS assay to identify small molecule antagonists of the androgen receptor (AR) signaling pathway - cell viability counter screen (AID 743033; note: nearly all actives have a fitted effect of over 45% in size; note: potency is the fitted concentration of half-maximal effect)
[11] = qHTS assay to identify small molecule antagonists of the thyroid receptor (TR) signaling pathway - cell viability counter screen (AID 743064); note: nearly all actives have a fitted effect of over 50% in size; note: potency is the fitted concentration of half-maximal effect
In short: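 Viability of T3-stimulated (1 nM final) GH3.TRE-Luc cells is measured by CellTiter-Fluor fluorescence after 23.5 h compound exposure at 37 °C plus 30 min reagent incubation.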

[12] = qHTS assay to identify small molecule antagonists of the glucocorticoid receptor (GR) signaling pathway - cell viability counter screen (AID 720693); note: nearly all actives have a fitted effect of over 55% in size; note: potency is the fitted concentration of half-maximal effect
[13] = qHTS assay for identifying genotoxic compounds that show differential cytotoxicity against isogenic chicken DT40 cell lines with known DNA damage response pathways - wild type cell line (AID 743012); note: nearly all actives have a fitted effect of over 60% in size; note: potency is the fitted concentration of half-maximal effect
In short: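 Viability of DNA repair-proficient chicken DT40 cells was assessed by CellTiter-Glo luminescence following 40 h compound exposure at 37 C/5% CO2.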

[14] = qHTS assay to identify small molecule antagonists of the androgen receptor (AR) signaling pathway using the MDA cell line - cell viability counter screen (AID 743041; note: nearly all actives have a fitted effect of over 45% in size; note: potency is the fitted concentration of half-maximal effect)
In short: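 Cytotoxicity counter screen: MDA-kb2 AR-luc cells, compound + R1881, 16 h, 37C, 0% CO2; CellTiter-Fluor added at 15.5 h, fluorescence read after 30 min.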

[15] = target: Glucocorticoid receptor (Homo sapiens) (UniProt P04150); test: qHTS assay to identify small molecule agonists of the glucocorticoid receptor (GR) signaling pathway (AID 720691; active = well fitted activation curve with a large enough effect in the signal ratio in the repeat runs, not every such curve was filed as active; the % refers to the signal ratio); conditions: GR-bla HeLa, beta-lactamase reporter ratio, 18 h; activation: at 62.4 µM (top of the series)
Sequence of Glucocorticoid receptor (Homo sapiens) (P04150 whole entry, looked up): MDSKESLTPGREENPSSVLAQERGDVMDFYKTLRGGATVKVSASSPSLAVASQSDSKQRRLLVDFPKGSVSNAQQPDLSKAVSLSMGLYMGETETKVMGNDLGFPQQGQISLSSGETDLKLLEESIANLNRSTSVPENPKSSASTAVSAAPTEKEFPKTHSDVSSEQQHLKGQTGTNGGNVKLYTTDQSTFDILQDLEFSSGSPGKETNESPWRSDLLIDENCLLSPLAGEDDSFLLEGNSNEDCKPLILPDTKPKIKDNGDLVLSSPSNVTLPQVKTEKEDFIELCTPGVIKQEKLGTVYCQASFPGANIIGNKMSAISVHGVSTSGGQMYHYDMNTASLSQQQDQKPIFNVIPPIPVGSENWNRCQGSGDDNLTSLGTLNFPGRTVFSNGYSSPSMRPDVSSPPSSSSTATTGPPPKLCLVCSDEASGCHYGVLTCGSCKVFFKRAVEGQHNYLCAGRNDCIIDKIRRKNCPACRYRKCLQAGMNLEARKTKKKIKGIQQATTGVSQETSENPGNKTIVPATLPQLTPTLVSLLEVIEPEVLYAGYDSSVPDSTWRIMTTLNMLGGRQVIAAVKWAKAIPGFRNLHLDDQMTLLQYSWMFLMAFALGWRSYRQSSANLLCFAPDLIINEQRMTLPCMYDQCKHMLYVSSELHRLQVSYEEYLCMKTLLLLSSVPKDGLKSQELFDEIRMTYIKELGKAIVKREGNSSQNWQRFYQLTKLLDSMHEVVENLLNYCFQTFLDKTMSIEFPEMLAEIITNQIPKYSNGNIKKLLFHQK
In short: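 Compounds in DMSO, alongside positive controls, were added to GR-bla HeLa reporter cells and incubated 18 h at 37 C; GRE-driven beta-lactamase was detected by fluorescence after 2 h with FRET substrate at room temperature.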

[16] = target: Androgen receptor (Homo sapiens) (UniProt P10275); test: qHTS assay to identify small molecule antagonists of the androgen receptor (AR) signaling pathway using the MDA cell line (AID 743042; note: nearly all actives have a fitted effect of over 55% in size; note: potency is the fitted concentration of half-maximal effect)
Sequence of Androgen receptor (Homo sapiens) (P10275 whole entry, looked up): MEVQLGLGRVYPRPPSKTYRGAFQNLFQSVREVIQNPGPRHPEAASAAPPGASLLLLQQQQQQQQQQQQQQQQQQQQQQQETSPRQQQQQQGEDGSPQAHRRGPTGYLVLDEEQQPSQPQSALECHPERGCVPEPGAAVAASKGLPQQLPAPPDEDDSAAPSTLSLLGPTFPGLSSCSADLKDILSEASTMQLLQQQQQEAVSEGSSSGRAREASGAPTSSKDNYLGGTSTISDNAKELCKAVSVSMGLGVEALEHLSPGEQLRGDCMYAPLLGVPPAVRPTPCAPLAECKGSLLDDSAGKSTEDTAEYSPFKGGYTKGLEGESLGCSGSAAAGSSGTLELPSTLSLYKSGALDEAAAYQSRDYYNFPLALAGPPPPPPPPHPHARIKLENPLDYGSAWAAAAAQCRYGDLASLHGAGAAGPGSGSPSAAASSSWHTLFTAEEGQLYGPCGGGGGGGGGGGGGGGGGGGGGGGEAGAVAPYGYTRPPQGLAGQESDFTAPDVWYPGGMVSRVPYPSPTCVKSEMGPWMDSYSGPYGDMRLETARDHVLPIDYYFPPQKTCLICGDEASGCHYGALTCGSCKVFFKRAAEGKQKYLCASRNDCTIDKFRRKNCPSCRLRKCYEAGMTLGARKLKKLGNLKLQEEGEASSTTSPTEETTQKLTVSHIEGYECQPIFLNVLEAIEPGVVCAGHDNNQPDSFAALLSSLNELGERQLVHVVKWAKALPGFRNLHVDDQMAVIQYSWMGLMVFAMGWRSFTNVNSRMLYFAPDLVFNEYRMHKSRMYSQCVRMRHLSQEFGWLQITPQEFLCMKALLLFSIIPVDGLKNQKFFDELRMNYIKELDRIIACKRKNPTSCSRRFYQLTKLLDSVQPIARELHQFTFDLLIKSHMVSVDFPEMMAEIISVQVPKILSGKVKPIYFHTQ
In short: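 MDA-kb2 breast carcinoma cells carrying MMTV-luciferase (AR/GR responsive) were co-treated with compounds and the agonist R1881 for 16 h at 37C. Inhibition read as ONE-Glo luminescence; CellTiter-Fluor fluorescence measured in parallel for cytotoxicity.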

[17] = target: Glucocorticoid receptor (Homo sapiens) (UniProt P04150); test: qHTS assay to identify small molecule antagonists of the glucocorticoid receptor (GR) signaling pathway (AID 720692; active = well fitted inhibition curve with a large enough effect in the signal ratio in the repeat runs, not every such curve was filed as active; the % refers to the signal ratio; note: potency is the fitted concentration of half-maximal effect)
In short: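 In a 1536-well cell format, compounds were added 4 h after seeding GR-bla HeLa cells, together with dexamethasone at 5 nM final; reporter activity was measured by FRET-substrate fluorescence following 18 h at 37 C.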

[18] = target: Androgen receptor (Homo sapiens) (UniProt P10275); test: qHTS assay to identify small molecule agonists of the androgen receptor (AR) signaling pathway using the MDA cell line (AID 743040; note: nearly all actives have a fitted effect of over 20% in size)
In short: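 Luciferase read-out, ONE-Glo, 30 min RT. Cells: MDA-kb2 AR-luc, MMTV promoter with AR and GR response elements. Compound exposure 16 h, 37C, 0% CO2, after 5 h pre-incubation. qHTS agonist mode.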
Tags give direction and shape of the fitted curve or compound fluorescence and quenching.

Row | SMILES | Potency [1] | Potency [2] | Potency [3] | Potency [4] | Potency [5] | Potency [6] | Potency [7] | Potency [8] | Potency [9] | Potency [10] | Potency [11] | Potency [12] | Potency [13] | Potency [14] | Potency [15] | Potency [16] | Potency [17] | Potency [18]
1 | CCOC(=O)N1CCC(=C2c3ccc(Cl)cc3CCc3cccnc32)CC1 | inactive | inactive | inactive | inactive | inactive | inactive | inactive | 7.5 µM (active) and 9.69 µM (active) | 9.44 µM (active) and 10.9 µM (active) | 17.4 µM (active) | 26.6 µM (active) and 27.3 µM (active) |  |  |  |  |  |  | 
2 | O=C(Nc1ccc(Cl)cc1)Nc1ccc(Cl)c(C(F)(F)F)c1 | inactive | inactive | inactive | inactive | inactive | inactive | inactive | 5.31 µM (active) | 5.31 µM (active) | 6.01 µM (active) | 6.68 µM (active) | 21.3 µM (active) | 4.22 µM (active) | 23.7 µM (active) |  |  |  | 
3 | O[C@@H](c1cc(C(F)(F)F)nc2c(C(F)(F)F)cccc12)[C@H]1CCCCN1 | inactive | inactive | inactive | inactive | inactive | inactive | inactive | 4.73 µM (active) | 5.31 µM (active) | 23.9 µM (active) | 5.96 µM (active) |  |  |  |  |  |  | 
4 | CCC(C)(C)c1cc(O)c(C(C)(C)CC)cc1O | inactive | inactive | inactive | inactive | inactive | inactive | inactive | 21.7 µM (active) | 17.2 µM (active) | inactive | inactive | inactive | 17.2 µM (active) | inactive | inactive | inactive |  | 
5 | CCN(CC)CCNc1ccc(CO)c2sc3ccccc3c(=O)c12 | inactive | inactive | inactive | inactive | inactive | inactive | inactive | 0.298 µM (active) | 0.237 µM (active) |  | 4.73 µM (active) | inactive | 0.841 µM (active) | 26.6 µM (active) |  |  |  | 
6 | Clc1ccc(C(c2ccccc2Cl)C(Cl)Cl)cc1 (configuration not stated) | inactive | inactive | inactive | inactive | inactive | inactive | inactive | 29.8 µM (active) and 48.6 µM (active) | 26.6 µM (active) and 43.3 µM (active) | inactive |  | inactive | 23.7 µM (active) | inactive |  |  | 10.7 µM (active) and 27.5 µM (active) | 
7 | CCCCCCCCCCCCCCCC | inactive |  | inactive | inactive | inactive | inactive | inactive | inactive | inactive | inactive |  |  | inactive | inactive | inactive |  | inactive | 
8 | Cc1cc(Nc2ccc(O)cc2)ccc1N | inactive |  | inactive | inactive | inactive | inactive | inactive | 13.6 µM (active) | 13.6 µM (active) | inactive | 12.1 µM (active) | inactive | 15.3 µM (active) |  |  |  |  | 
9 | Cc1cc2c(C(C)C)c(O)c(O)c(C=O)c2c(O)c1-c1c(C)cc2c(C(C)C)c(O)c(O)c(C=O)c2c1O | inactive | inactive | inactive | inactive | inactive | inactive | inactive | 13.3 µM (active) | 11.9 µM (active) | 21.3 µM (active) | 9.44 µM (active) | 9.52 µM (active) | 10.6 µM (active) |  |  |  |  | 
10 | Cc1c(C)n(Cc2ccccc2)c2ccc(C(=O)OCCN(C)C)cc12 | inactive | inactive | inactive | inactive | inactive | inactive | inactive | 3.76 µM (active) | 6.68 µM (active) |  | 7.5 µM (active) | inactive | 3.76 µM (active) |  | inactive |  |  | 
11 | CCCOc1sc(C(=O)N2CCC(c3cc(CN)ccc3F)CC2)c(C)c1Br | inactive | inactive | inactive | inactive | inactive | inactive | inactive | 17.7 µM (active) | 14.1 µM (active) | 20 µM (active) | 6.28 µM (active) |  | 14.1 µM (active) | 49.9 µM (active) |  | 44.5 µM (active) |  | 
12 | CC(=O)OC(OC(C)=O)c1ccc([N+](=O)[O-])o1 | inactive | inactive | inactive | inactive | inactive | inactive | inactive | 5.54 µM (active) | 15.6 µM (active) | 22.3 µM (active) | 13.9 µM (active) |  |  |  |  |  | 55.9 µM (active) | 
13 | CC(C)c1cccc(C(C)C)c1N1C(=O)c2ccc(O)cc2C1=O | 35.5 µM (active) | inactive | inactive | inactive | 39.8 µM [fluorescent] (active) | inactive | 35.5 µM [fluorescent] (active) | 7.7 µM (active) | 8.63 µM (active) | 38.9 µM (active) |  | 43.6 µM (active) |  | inactive |  |  | 38.9 µM (active) | 
14 | Nc1cc(Cl)c([N+](=O)[O-])cc1O | inactive |  | inactive | inactive | inactive | inactive | inactive |  |  | inactive | 60.6 µM (active) | inactive |  |  |  |  | inactive | 
15 | NC(=O)c1ccccc1N | inactive | inactive | inactive | inactive | inactive | inactive | inactive | inactive | inactive | inactive | inactive | inactive |  | inactive |  | inactive |  | inactive
16 | CC(C)=C1CC[C@@H](C)CC1=O | inactive | inactive | inactive | inactive | inactive | inactive | inactive | inactive | inactive | inactive | inactive |  | inactive | inactive |  |  |  | 
